Screens: PubChem BioAssay, National Center for Advancing Translational Sciences (NCATS)
Hits are enriched below; roughly 9.2% of the tested compounds scored in any of these assays.
NPC1 prom act: activates the NPC1 promoter; Huh7 NPC1 promoter luciferase reporter, 24 h; Potency, µM (titrated, usually from 9.22 µM), without a hit: top-dose activation, actives largely listed as activators; actives 2.4% (n = 320,000); AID 485313; further: % of control where 0% means no effect; nearly all actives have a fitted effect of over 60% in size
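Luminescence read-out of NPC1 promoter-driven luciferase in stably transfected Huh7 cells; compounds delivered in DMSO and left 24 h at 37C, 5% CO2, qHTS titration format.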
Rab9 promoter act: activates the Rab9 promoter; Huh7 Rab9 promoter-luciferase reporter, luminescence, 24 h; Potency, µM (top dose mostly 9.22 µM), without a hit: at the highest dose activation, negative = inhibition, actives largely listed as activators; actives 2.8% (n = 320,000); further: % of control where 0% means no effect; nearly all actives have a fitted effect of over 60% in size
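Huh7 reporter line, Rab9 promoter upstream of luciferase. Compound exposure 24 h at 37 °C in reduced-serum medium with 10% FBS. Read-out: luminescence.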
FLuc modulator: counter-screen for miR-21 project: firefly luciferase inhibitors or activators. P08659. purified FLuc, Km substrates, luminescence inhibition. Potency, µM (titrated, usually from 57.5 µM), without a hit: at the top dose activity change, negative = inhibition, actives largely listed as inhibitors. actives 6.9% (n = 360,000);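 further: plate controls were vehicle for no effect and reference inhibitor for full effect; nearly all actives have a fitted effect of over 55% in size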
Target sequence (P08659 whole entry, looked up): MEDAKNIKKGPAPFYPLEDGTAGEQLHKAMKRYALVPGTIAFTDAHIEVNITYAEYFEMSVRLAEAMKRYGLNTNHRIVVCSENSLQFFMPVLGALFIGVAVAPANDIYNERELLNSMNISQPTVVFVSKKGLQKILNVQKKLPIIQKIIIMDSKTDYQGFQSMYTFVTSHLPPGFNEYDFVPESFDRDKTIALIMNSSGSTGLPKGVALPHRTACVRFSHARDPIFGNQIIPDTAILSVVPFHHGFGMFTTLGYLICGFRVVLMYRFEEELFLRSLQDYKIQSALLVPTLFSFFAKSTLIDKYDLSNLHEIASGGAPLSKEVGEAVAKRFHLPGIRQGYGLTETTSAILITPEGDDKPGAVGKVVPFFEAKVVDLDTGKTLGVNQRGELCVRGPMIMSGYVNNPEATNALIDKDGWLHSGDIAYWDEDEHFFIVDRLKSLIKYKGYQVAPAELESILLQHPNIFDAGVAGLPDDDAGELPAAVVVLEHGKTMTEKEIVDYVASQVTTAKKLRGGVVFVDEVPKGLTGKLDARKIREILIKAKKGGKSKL
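Purified P. pyralis luciferase, 10 nM final, with Km-level 10 uM D-luciferin and 10 uM ATP in 50 mM Tris acetate pH 7.5, 10 mM Mg acetate, 0.01% Tween-20, 0.05% BSA; 6-point qHTS titration about 60 µM downward; luminescence read.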
ELG1 DNA repair: blocks ELG1-dependent DNA repair in HEK293T cells; actives 2.3% (n = 330,000); HEK293T ELG1-luciferase reporter, luminescence, 16 h; DNA damage induced by 5-fluorouridine; Potency, µM (series often up to 46.1 µM), without a hit: at the top dose activity change, negative = inhibition, hits mostly inhibitors; further: on the % scale 0 is the no-effect control and ±100 the full control effect; nearly all actives have a fitted effect of over 55% in size
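DMSO vehicle served as the neutral condition. Each well held 2,000 cells given 5-fluorouridine plus compound; after 16 hr at 37 °C/5% CO2, ONE-Glo was added and luciferase measured 30 min later.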
SMN2 splice enh: enhancers of SMN2 splice variant expression | HEK293 SMN2-luciferase splicing reporter, luminescence, 30-36 h | Potency, µM (doses to about 46.1 µM), inactives show at the top dose activity change, positive = activation, actives largely listed as activators | actives 2.8% (n = 210,000); further: % of control where 0% means no effect; nearly all actives have a fitted effect of over 55% in size
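qHTS luciferase splicing reporter: luminescence rises when SMN2 exon 7 is included in transfected HEK293 cells. Compound exposure lasted 30-36 h at 37C, with 4.5 mM final sodium butyrate as control, followed by a ONE-Glo read.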
ELG1 genotoxic: inducers of genotoxicity in HEK293T ELG1-luciferase cells; AID 504466; Potency, µM (titrated, usually from 46 µM), inactives show at the highest dose activity change, positive = activation, usual class: activators; actives 1.3% (n = 330,000); HEK293T ELG1-luciferase reporter, luminescence, 16 h; further: % of control where 0% means no effect; nearly all actives have a fitted effect of over 60% in size
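Luminescence read-out: rising ELG1-luciferase signal, reflecting elevated ELG1 protein under genetic stress, flags genotoxic compounds. Cells were treated for 16 hr at 37 °C before ONE-Glo detection.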
* marks the source's active call; other numbers are inactive results; [ ] = remark or other dose. The call rests on the fitted dose curve; in most records, active means well fitted curve in the direction sought with a large enough effect; inconclusive means small, poorly fitted or top-dose-only effect, or another doubt; inactive means no such curve, though single readings can be large; an effect the other way counts as inactive or inconclusive. Potency means the concentration at half of the fitted maximal effect.

Results for CSc1ccc(C2C(C#N)=C(N)N(c3ccccc3)C3=C2C(=O)CCC3)cc1 (stereo not given) ?
NPC1 prom act: -4.6%; Rab9 promoter act: 0.2%; FLuc modulator: -1.5%[2.3 µM]; ELG1 DNA repair: -7.8%; SMN2 splice enh: 25.8%; ELG1 genotoxic: -1.0%

Results for CCOC(=O)c1c(C)oc(NC(=O)COc2ccc(Cl)cc2C)c1C#N ?
NPC1 prom act: -0.2%; Rab9 promoter act: 0.3%; FLuc modulator: inconclusive; ELG1 DNA repair: 20.6µM*; SMN2 splice enh: 11.5%; ELG1 genotoxic: 3.4%

Results for Cc1cc(C)c2sc(NC(=O)c3ccc([N+](=O)[O-])o3)nc2c1 ?
NPC1 prom act: 0.1%; Rab9 promoter act: 9.6%; FLuc modulator: 13.5µM*; ELG1 DNA repair: inconclusive; ELG1 genotoxic: 1.1%

How did Cc1ccc(-c2ccc(SCC(=O)Nc3cc(C)on3)nn2)cc1 do in these assays?
NPC1 prom act: 9.6%; Rab9 promoter act: inconclusive; FLuc modulator: -20.7%; ELG1 DNA repair: inconclusive; SMN2 splice enh: 6.9%; ELG1 genotoxic: 3.9%

How did CCOc1cc(C(=O)N/N=C/C(Br)=C/c2ccccc2)cc(OCC)c1OCC do in these assays?
NPC1 prom act: -22.4%; Rab9 promoter act: -24.6%; FLuc modulator: -3.0%; ELG1 DNA repair: -21.4%; SMN2 splice enh: -35.5%; ELG1 genotoxic: 6.2%

Results for CCc1c(C)nc2cc(-c3cc(OC)cc(OC)c3)nn2c1N1CCCC1 ?
NPC1 prom act: -2.3%; Rab9 promoter act: -21.3%; FLuc modulator: -4.0%; ELG1 DNA repair: inconclusive; SMN2 splice enh: -5.9%; ELG1 genotoxic: -13.7%

What do the screens show for `COc1cc(NC(=O)c2cnc(N)o2)cc(C(=O)Nc2cccc(C(F)(F)F)c2)c1`?
NPC1 prom act: -2.8%; Rab9 promoter act: -5.8%; FLuc modulator: 21.3µM*; ELG1 DNA repair: 14.6µM*; ELG1 genotoxic: -13.1%

What do the screens show for `CCOC(Cn1c(SCC(=O)Nc2cc(C)on2)nc2ccccc2c1=O)OCC`?
NPC1 prom act: 1.8%; Rab9 promoter act: -2.7%; FLuc modulator: 1.6%; ELG1 DNA repair: -0.3%; ELG1 genotoxic: -1.0%

Results for CC1CCN(S(=O)(=O)c2ccc3c(c2)c(=O)c(C(=O)NC2CCCC2)cn3C)CC1 ?
NPC1 prom act: -2.2%; Rab9 promoter act: 3.0%; FLuc modulator: -2.3%; ELG1 DNA repair: -17.7%; SMN2 splice enh: -14.5%; ELG1 genotoxic: -2.7%

What do the screens show for `CCOc1ccc(NC(=O)c2ccco2)c([N+](=O)[O-])c1`?
NPC1 prom act: 2µM*; Rab9 promoter act: 1.58µM*; FLuc modulator: 2.39µM*; ELG1 DNA repair: inconclusive; SMN2 splice enh: 14.1µM*; ELG1 genotoxic: inconclusive

How did COc1ccccc1OCCSc1nc(C)c(Cc2ccccc2)c(=O)[nH]1 do in these assays?
NPC1 prom act: -3.0%; Rab9 promoter act: -6.8%; FLuc modulator: 0.5%; ELG1 DNA repair: -9.7%; ELG1 genotoxic: -1.6%

What do the screens show for `CN(C)c1ccc(-c2nc3ccccc3c(=O)[nH]2)cc1`?
NPC1 prom act: 0.355µM*; Rab9 promoter act: 0.251µM*; FLuc modulator: 0.601µM*; ELG1 DNA repair: inconclusive; ELG1 genotoxic: 0.82µM*

How did Cc1cc2sc(NC(=O)c3ccco3)nc2cc1Cl do in these assays?
NPC1 prom act: 1.41µM*; Rab9 promoter act: 1.12µM*; FLuc modulator: 1.35µM*; ELG1 DNA repair: inconclusive; ELG1 genotoxic: inconclusive

How did Cc1c(C(=O)Oc2cc(N)n(S(C)(=O)=O)n2)cccc1[N+](=O)[O-] do in these assays?
NPC1 prom act: 0.9%; Rab9 promoter act: 2.8%; FLuc modulator: 21.3µM*; ELG1 DNA repair: 4.7%; SMN2 splice enh: 0.5%; ELG1 genotoxic: 0.3%

How did O=C(NCc1ccco1)C1CCN(C(=O)c2cc3sccc3n2Cc2ccc(Cl)cc2)CC1 do in these assays?
NPC1 prom act: 0.1%; Rab9 promoter act: 1.3%; FLuc modulator: 0.2%; ELG1 DNA repair: 18.4µM*; SMN2 splice enh: -61.6%; ELG1 genotoxic: -13.6%

Results for CCOc1ccc(OCc2ccc(C(=O)N3N=C(C(F)F)CC3(O)C(F)F)o2)cc1 (stereo not given) ?
NPC1 prom act: 27.6%; Rab9 promoter act: 3.98µM*; FLuc modulator: -0.9%; ELG1 DNA repair: 0.5%; SMN2 splice enh: inconclusive; ELG1 genotoxic: 1.8%

How did CCOC(=O)c1c(NC(=O)CCCOc2ccc(Cl)cc2)sc2c1CCC2 do in these assays?
FLuc modulator: -1.4%; SMN2 splice enh: 1.3%
